Records with an inconclusive call do not appear. Active and inactive are the calls of the source. Unless noted, the call rests on the fitted dose curve; in most records, active means well fitted curve in the direction sought with a large enough effect in the repeat runs; inconclusive means weak or mixed curves; inactive means no such curve, though single readings can be large; an effect the other way counts as inactive or inconclusive.
Assays:
[1] = qHTS assay for small molecule agonists of the p53 signaling pathway (AID 651631; calls by dose curve; further: nearly all actives have a fitted effect of over 15% in size)
In short: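 Stably transfected HCT-116 cells (beta-lactamase behind p53 response elements) get compounds after a 5 h settling period; 16 h later at 37 °C, FRET substrate is loaded and fluorescence read after 2 h.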

[2] = qHTS assay for small molecules that induce genotoxicity in human embryonic kidney cells expressing luciferase-tagged ATAD5 (AID 651632); further: nearly all actives have a fitted effect of over 15% in size
In short: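 Cells were seeded at 2,000 per well, dosed with compound, and incubated 16 hr at 37C in 5% CO2. Luciferase activity was then quantified after a 30 min room-temperature incubation with Amplite.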

[3] = qHTS assay for small molecule agonists of the p53 signaling pathway - cell viability (AID 651633; calls by dose curve;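 further: p53RE-bla HCT reporter cells with a stable beta-lactamase p53 reporter; series mostly up to about 83 µM; nearly all actives have a fitted effect of over 30% in size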)
In short: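 p53RE-bla cells, seeded at 4,000 per well and rested 5 h at 37 C/5% CO2, received compounds in DMSO for 16 h at 37 C. CellTiter-Glo was then added, and luminescence was read after 30 min at room temperature to gauge cytotoxicity.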

[4] = qHTS assay for small molecules that induce genotoxicity in human embryonic kidney cells expressing luciferase-tagged ATAD5 - cell viability (AID 651634; calls by dose curve; further: nearly all actives have a fitted effect of over 25% in size)
In short: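 Cells (HEK293T, luciferase-tagged ATAD5) are seeded at 2,000 per well, dosed with compound or DMSO vehicle, and incubated 15.5 hr at 37C and 5% CO2. CellTiter-Fluor is added for 30 min before fluorescence is measured.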

[5] = qHTS assay for small molecule disruptors of the mitochondrial membrane potential - cell viability (AID 720634; calls by dose curve;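 further: human HepG2 liver cancer cells; series mostly up to about 83 µM; nearly all actives have a fitted effect of over 20% in size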)
In short: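 Cytotoxicity was measured by ATP quantitation in HepG2 wells that had first been treated with compound for 1 hr and stained with m-MPI dye; CellTiter-Glo incubation was 30 min at room temperature.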

[6] = qHTS assay to test for compound auto fluorescence at 590 nm (red) in HepG2 cells (AID 720674)
In short: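 Rose Bengal sodium served as the red fluorophore standard. HepG2 monolayers (overnight attachment, MEM with 10% FBS) were exposed to test compounds for 1 hr at 37 C and read at Ex 540/Em 590 nm.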

[7] = qHTS assay to test for compound auto fluorescence at 535 nm (green) in HepG2 cells (AID 720675)
[8] = qHTS assay to test for compound auto fluorescence at 460 nm (blue) in HEK293 cells (AID 720678)
In short: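 Blue read-out at excitation 405 nm and emission 460 nm follows overnight compound exposure of HEK293 cells at 37C in 5% CO2. Activity is given as auto fluorescence equivalency to triamterene.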

[9] = qHTS assay to test for compound auto fluorescence at 590 nm (red) in HEK293 cells (AID 720679)
In short: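 Red channel, Ex/Em 540/590nm; signal expressed as equivalency to Rose Bengal sodium. HEK293, 2,000 cells/well, 10% dialyzed FBS; 23 nL compound pinned after 4-5 hr attachment; overnight 37C/5% CO2 before reading.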
On the % scale 0 is the no-effect control and ±100 the full control effect.

O=S(=O)(O)c1cccc2c(S(=O)(=O)O)cccc12
inactive: Potency [1] | Potency [2] | Potency [3] | Potency [4] | outcome [5] | outcome [6] | outcome [7] | outcome [8] | outcome [9]

CCCCCCC1CCC(=O)O1 (centres undefined)
inactive: Potency [1] | Potency [2] | Potency [3] | Potency [4] | outcome [5] | outcome [6] | outcome [7] | outcome [8] | outcome [9]

Clc1cc(Cl)cc(Cl)c1
inactive: Potency [1] | Potency [2] | Potency [3] | Potency [4] | outcome [5] | outcome [6] | outcome [7] | outcome [8] | outcome [9]

C=COC(=O)C(C)(CC)CCC(C)C (centres undefined)
inactive: Potency [1] | Potency [2] | Potency [3] | Potency [4] | outcome [5] | outcome [7] | outcome [8] | outcome [9]

Cc1ccc(C(=O)Nc2ccc(S(=O)(=O)O)c3cc(S(=O)(=O)O)cc(S(=O)(=O)O)c23)cc1NC(=O)c1cccc(NC(=O)Nc2cccc(C(=O)Nc3cc(C(=O)Nc4ccc(S(=O)(=O)O)c5cc(S(=O)(=O)O)cc(S(=O)(=O)O)c45)ccc3C)c2)c1
inactive: Potency [1] | Potency [2] | Potency [3] | Potency [4] | outcome [5] | outcome [6] | outcome [7] | outcome [8] | outcome [9]

CC1(C)[C@@H]2CC[C@@]1(C)[C@H](O)C2
inactive: Potency [1] | Potency [2] | Potency [3] | Potency [4] | outcome [5] | outcome [6] | outcome [7] | outcome [8] | outcome [9]

c1coc(CNc2ncnc3nc[nH]c23)c1
inactive: Potency [1] | Potency [2] | Potency [3] | Potency [4] | outcome [5] | outcome [6] | outcome [7] | outcome [8] | outcome [9]

O=C1CCCCCCCCCCCCCCO1
inactive: Potency [1] | Potency [2] | Potency [3] | Potency [4] | outcome [5] | outcome [6] | outcome [7] | outcome [8] | outcome [9]

CC(C)CC(C)(N)C#N (centres undefined)
inactive: Potency [1] | Potency [2] | Potency [3] | Potency [4] | outcome [5] | outcome [6] | outcome [7] | outcome [8] | outcome [9]

CC1OC1C1CCC2(C)OC2C1 (centres undefined)
inactive: Potency [1] | Potency [2] | Potency [3] | Potency [4] | outcome [5] | outcome [6] | outcome [7] | outcome [8] | outcome [9]

[O-][n+]1cccc(CO)c1
inactive: Potency [1] | Potency [2] | Potency [3] | Potency [4] | outcome [5] | outcome [6] | outcome [7] | outcome [8] | outcome [9]

C=C[Si](OC(C)=O)(OC(C)=O)OC(C)=O
inactive: Potency [1] | Potency [2] | Potency [3] | Potency [4] | outcome [5] | outcome [6] | outcome [7] | outcome [8] | outcome [9]

CC(=O)C1CCCCC1=O (centres undefined)
inactive: Potency [1] | Potency [2] | Potency [3] | Potency [4] | outcome [5] | outcome [6] | outcome [7] | outcome [8] | outcome [9]

CC(CC=O)CC(C)(C)C (centres undefined)
inactive: Potency [1] | Potency [2] | Potency [3] | Potency [4] | outcome [5] | outcome [6] | outcome [7] | outcome [8] | outcome [9]

CC/C=C\CCOC(C)OCC (centres undefined)
inactive: Potency [1] | Potency [2] | Potency [3] | Potency [4] | outcome [5] | outcome [6] | outcome [7] | outcome [8] | outcome [9]

OCCc1ccccn1
inactive: Potency [1] | Potency [2] | Potency [3] | Potency [4] | outcome [5] | outcome [6] | outcome [7] | outcome [8] | outcome [9]

CN1CC(=O)N/C1=N/C(=O)Nc1cccc(Cl)c1
inactive: Potency [1] | Potency [2] | Potency [3] | Potency [4] | outcome [5] | outcome [6] | outcome [7] | outcome [8] | outcome [9]

CCCc1ncc(C[n+]2ccccc2C)c(N)n1
inactive: Potency [1] | Potency [2] | Potency [3] | Potency [4] | outcome [5] | fluorescence, relative to Rose Bengal [6] -0.079% [at 18.6 µM] | fluorescence, % of fluorescein control [7] 0.0061% [at 18.6 µM] | fluorescence, % of triamterene [8] -0.0062% [at 18.6 µM] | fluorescence, % of fluorescent control [9] 0.0217% [at 18.6 µM]

Cc1cc(C)c(N=Nc2c(O)c(S(=O)(=O)O)cc3cc(S(=O)(=O)O)ccc23)cc1C
inactive: activation [1] -4.32% [at 8.3 µM] | activation [2] 1.99% [at 8.08 µM] | activity change, negative = cytotoxicity [3] 11.3% [at 8.08 µM] | activity, negative = cytotoxicity [4] -13.8% [at 8.08 µM] | activity change, negative = cytotoxicity [5] -3.07% [at 8.08 µM] | fluorescence, relative to Rose Bengal [6] 0.0524% [at 9.17 µM] | fluorescence, % of fluorescein control [7] -0.0414% [at 9.17 µM] | fluorescence, % of triamterene [8] -0.0938% [at 9.17 µM] | fluorescence, % of fluorescent control [9] -0.166% [at 9.17 µM]

C[N+](C)(C)CCCCCCCCCC[N+](C)(C)C
inactive: Potency [1] | Potency [2] | Potency [3] | Potency [4] | outcome [5] | outcome [6] | outcome [7] | outcome [8] | outcome [9]

From PubChem BioAssay (Tox21)
